Vaccinia mCherry: qHTS for Stage-Specific Inhibitors of Vaccinia Orthopoxvirus: mCherry Reporter Primary qHTS | Potency, µM (titrated, usually from 36.5 µM), actives largely listed as inhibitors | Vaccinia virus mCherry reporter infection, fluorescence | AID 720579, 2013 | actives 0.63% (n = 310,000); calls by dose curve; tested in A549 cells; note: nearly all actives have a fitted effect of over 35% in size
HCV inh: qHTS Assay for Inhibitors of Hepatitis C Virus (HCV) | Huh7.5.1 HCVcc-Cre infection, luciferase reporter, 44 h | Potency, µM (top dose mostly 41.8 µM), usual class: inhibitors | actives 3.4% (n = 340,000) | AID 651820, 2012; active = well fitted inhibition curve with a large enough effect; inconclusive = small, poorly fitted or top-dose-only effect, or another doubt; inactive = no such curve, though single readings can be large or run the other way
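HCVcc-Cre virus at an moi near 0.5 was added right after compound to cells cultured 4 h from seeding (1,000 cells/well). Luciferase activity was determined 44 h later, 15 min after substrate addition at RT.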
Vaccinia Venus: qHTS for Stage-Specific Inhibitors of Vaccinia Orthopoxvirus: Venus Reporter Primary qHTS; actives 0.46% (n = 330,000); AID 720580, 2013; Vaccinia virus Venus reporter expression, fluorescence; Potency, µM (highest dose often 36.5 µM), actives largely listed as inhibitors; calls by dose curve; tested in A549 cells; note: nearly all actives have a fitted effect of over 30% in size
HCMV antiviral: qHTS Assay for inhibitors of the human cytomegalovirus (HCMV). HFF cells, HCMV-luciferase reporter, 72 h; stronger effect = lower value. activity change, negative = inhibition, % at 57.5 µM. actives 4.5% (n = 410,000). AID 1259415, 2018; in the data active = activity change below about -60%; inconclusive = no clear call, values can overlap the other calls; inactive = above about -39%
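Cell-based, HFFs, 1000 cells/well, 16 h 37C; cpds in DMSO + HCMV-luc, MOI 1 PFU/cell; 72 h 37C; OneGlo luminescence after 5 min RT; norm. to buffer vs Salinomycin 10uM.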
Lassa entry inh: qHTS for Inhibitors of binding or entry into cells for Lassa Virus; Potency, µM (top dose mostly 37.9 µM), actives largely listed as inhibitors; actives 1.2% (n = 300,000); Lassa virus pseudotype entry inhibition, cell reporter; calls by dose curve; tested in HEK293 cells; note: nearly all actives have a fitted effect of over 50% in size
MARV entry inh: qHTS for inhibitors of binding or entry into cells for Marburg Virus. Marburg virus pseudotyped entry inhibition, cell reporter. Potency, µM (top dose mostly 37.8 µM), actives largely listed as inhibitors. actives 1.8% (n = 300,000). AID 540276, 2011; calls by dose curve; tested in HEK293 cells
Hits are given with their value; 0 = inactive; ? = inconclusive; - = not tested or not shown; [ ] = another dose, or the depositor's remark. Shown are actives, neighbours in structure and some others; about 7.8% of the full set was active somewhere.

SMILES | Vaccinia mCherry | HCV inh | Vaccinia Venus | HCMV antiviral | Lassa entry inh | MARV entry inh
CCc1ccc2c(c1)NC(c1cccnc1)=NC(c1ccc(C(C)(C)C)cc1)=N2 | ? | - | 0 | 0 | ? | ?
CCOC(=O)C1CCCN(c2nc3c(S(=O)(=O)c4ccc(CC)cc4)nnn3c3ccsc23)C1 (stereo unspecified) | 0 | - | 0 | 0 | 0 | -
C[C@@H]1O[C@@H](O[C@H]2C[C@@H](O)[C@]3(CO)[C@H]4[C@H](O)C[C@]5(C)[C@@H](C6=CC(=O)OC6)CC[C@]5(O)[C@@H]4CC[C@]3(O)C2)[C@H](O)[C@H](O)[C@H]1O | 0.5µM | 2.2µM | 0.63µM | - | 0.046µM | 0.065µM
O=C(C=Cc1ccccc1)c1c[nH]c2ccccc2c1=O | ? | 11µM | 0 | -77 | ? | ?
COC(=O)C1CCCCN1Cc1nc(N(C)C)c2ccccc2n1 (stereo unspecified) | 0 | - | 0 | - | - | -
Cc1cc(C)c(NC(=O)CSc2nccn2-c2cccc(Cl)c2)c(C)c1 | 0 | - | 0 | 0 | 0 | -
c1cncc(CNc2ncnc3ccc(-c4ccoc4)cc23)c1 | - | - | - | -83 | - | -
CC1CCCCN1C(=O)CSc1nc2ccccc2nc1Cc1ccccc1 (stereo unspecified) | 0 | - | 0 | -71.8 | ? | -
COc1cc2c(cc1OC)C1(CCCC1)C(N)=C2C#N | - | 3.16µM | ? | ? | ? | ?
COc1ccc(-n2ncc(C(=O)N3CCc4ccccc4C3)c2C2CCN(C(=O)OC(C)(C)C)CC2)cc1 | 0 | - | 0 | ? | ? | -
CCN(Cc1ccccc1)S(=O)(=O)c1ccc(C(=O)N(CCCN(C)C)c2nc3cc(OC)ccc3s2)cc1 | 0 | 25µM | ? | 0 | ? | ?
O=C(Cc1ccc(F)cc1)Nc1nccs1 | - | 0 | - | 0 | - | -
c1ccc(-c2nccc(-c3ccco3)n2)nc1 | ? | 0 | 0 | ? | 0 | 0
CCc1nn(CCCC(=O)NCc2cc(Br)ccc2OC)c(=O)c2cc3occc3n12 | 0 | 10µM | 0 | 0 | 0 | ?
Cc1cc(C)cc(NC(=O)CSc2ccc(-c3cccs3)nn2)c1 | 0 | ? | ? | ? | ? | 7.1µM
Cc1ccc2[nH]c(=O)c(CN(CCO)Cc3nnnn3Cc3ccccc3)cc2c1 | 0 | - | 0 | - | - | -
CCCCCCCCCc1ccc(OCCOCCO)cc1 | 0 | - | ? | - | - | -
C/C(CCN1CCCc2nc(C)c(C)cc21)=N\O[C@H](C)CN1CCCc2nc(C)c(C)cc21 | - | - | - | - | - | 0
C=CCOC(=O)C1=C(C)NC(C)=C(C(=O)OCC=C)C1c1ccco1 | - | 11µM | - | 0 | - | 0
O=C(NCc1ccco1)c1cc2nc(C3CC3)cc(C(F)(F)F)n2n1 | - | 0 | 0 | 0 | 3.5µM | 0
O=S(=O)(Cc1ccccc1)N1CCN(c2nc(-c3cccs3)nc3ccccc23)CC1 | 0 | - | 0 | - | - | -
Cc1csc(C)[n+]1CCC1CCCCC1 | 0 | - | ? | - | - | -
CCc1cccc(NC(=O)Cn2c(=O)n(CCC(=O)NCc3ccccc3Cl)c(=O)c3sccc32)c1 | 0 | - | 0 | 0 | 0 | 0
CN1C[C@@H]2C[C@H]1CN2c1cc2c(cc1F)c(=O)c(C(=O)O)cn2C1CC1 | - | - | - | 0 | - | -
COc1cccc(-n2c(SC)nnc2C2CCN(Cc3nc4ccccc4s3)CC2)c1 | 0 | - | 0 | - | - | -
SMILES | Vaccinia mCherry | HCV inh | Vaccinia Venus | HCMV antiviral | Lassa entry inh | MARV entry inh
COc1cccc(/C=N/n2c(C)nc3ccccc32)c1OC | - | 8.91µM | - | 0 | 0 | 0
CCOc1ccc(CNC(=O)c2ccc(CSc3nc4ccncc4n3Cc3ccc(F)cc3)cc2)cc1 | 0 | - | 0 | ? | - | ?
CCCCN1C(C(=O)c2ccccc2)=C(OC(C)=O)c2ccccc2S1(=O)=O | 0 | - | ? | -108 | ? | ?
COc1ccccc1NC(=O)Cn1nc(-c2ccncc2)nc1SCC(=O)NC1CCCC1 | 0 | ? | 0 | -75.6 | 0 | ?
O=S(=O)(c1ccccc1Cl)N1CCN(c2nc(-c3cccs3)nc3ccccc23)CC1 | 0 | - | 0 | - | - | -
C#CCCCON=C1C[C@@H](O)[C@H](O)[C@H]2[C@@H]3C(=O)N(Cc4ccccc4)C(=O)[C@@H]3CC[C@H]12 | - | - | - | - | - | 0
O=C(O)CSCC(=O)N1CCN(c2ccnc3cc(Cl)ccc23)CC1 | - | 0 | - | - | - | -
COc1cccc(CNC(=O)CCc2nnc3n(CC(C)C)c(=O)c4ccccc4n23)c1 | ? | - | 0 | ? | - | 0
Cc1ccccc1NC(=O)c1ccc(N/N=C/c2ccccc2O)c([N+](=O)[O-])c1 | 0 | 0 | 0 | -84 | 0 | 0
CCN(CC)S(=O)(=O)c1ccc(-c2nnc(SCC(=O)Nc3nc(C)cs3)o2)cc1 | 5µM | 0 | 11µM | 0 | 0 | 0
CC(NC(=O)c1cccnc1)c1nnc2n1CCN(Cc1ccc(-c3ccccc3Cl)o1)CC2 (stereo unspecified) | 0 | - | 0 | - | - | -
Cc1ccc(C(=O)Nc2ccc(Br)c(C(F)(F)F)c2)cc1 | - | 11µM | - | 0 | ? | 16µM
COc1ccc2nc(Nc3nc(CSc4nnc(C)s4)cc(=O)[nH]3)nc(C)c2c1 | - | 0[0.335 µM] | - | - | 0 | 0
Cc1ccc(C)c(CN2C(=O)c3ccccc3Sc3ccc(C(=O)NCc4cccs4)cc32)c1 | 0 | - | 0 | -62.2 | 0 | -
Cc1ccc(NC(=S)N2CCCC(c3nc4ccccc4[nH]3)C2)cc1 (stereo unspecified) | - | 2.5µM | - | 0 | 0 | 0
CCOC(=O)C1=C(Cc2ccc(Cl)cc2)C(=O)c2ccccc2C1=O | 0 | 11µM | 0 | - | 23µM | ?
COc1cccc(C(N)c2nc(-c3csc4ccccc34)cs2)c1 (stereo unspecified) | 0 | - | 0 | - | - | -
O=C(COc1ccccc1Cl)Nc1ccc(N2CCN(C(=O)c3ccccc3)CC2)cc1 | - | 5µM | - | 0 | - | -
CC(C)(CO)NC(=O)c1cnn(-c2nccc(-c3ccc4c(c3)OCO4)n2)c1C1CC1 | 0 | - | 0 | - | - | -
